Twelve compounds from PubChem BioAssay (EPA / NIEHS) can be followed below.

Calls of active or inactive are those of the source. How the source made its calls: active means hit-call score of the fitted dose curve at least 0.9, where 1 is the maximum; inactive means score below 0.9.

Read-out in this assay: Cytochrome P450 4A22 (Homo sapiens) (UniProt Q5TCH4)
The experiment in a line: LTEA_HepaRG_CYP4A22: Life Technologies and Expression Analysis (LTEA) Assay for Cytochrome P450 4A22 (CYP4A22) using HepaRG (AID 2283495). The conditions noted are these: mRNA level, 48 h; actives raise or lower the signal. The protocol:
LTEA_HepaRG is a cell based, multiplexed-readout assay that uses HepaRG, a human liver cell line, with measurements taken at 48 hours after chemical dosing on a 96-well plate.LTEA_HepaRG_CYP4A22 is one of 102 assay component(s) measured in the LTEA HepaRG cell culture assay. It is a marker of NR mediated metabolism.Data from the assay component LTEA_HepaRG_CYP4A22 was analyzed into 1 endpoint. This assay endpoint, LTEA_HepaRG_CYP4A22, was analyzed with bidirectional fitting relative to DMSO as the negative control and baseline of activity. Using a type of inducible reporter, measures of mRNA induction for gain or loss-of-signal activity can be used to understand regulation of transcription factor activity. To generalize the intended target to other relatable targets, this assay endpoint is annotated to the cyp intended target family, where the subfamily is xenobiotic metabolism.
A total of 1060 chemcials from the ToxCast library were tested in eight-point concentration-response experiments. Cell culture and cytotoxicity assays were conducted at Thermo Fisher Scientific's Custom Services facility (Madison, WI). A single lot of human HepaRG cells (Thermo Fisher Scientific, Frederick, MD) was used for the cell culture experiments. 96-well format collagen type I coated plates of human HepaRG cells were prepared using established methods. Briefly, cryopreserved HepaRG cells were thawed, plated at a density of approximately 100,000 cells/well in HepaRG Thaw, Plate, and General Purpose media (HPRG770, Thermo Fisher Scientific), and incubated for 48 hours. 0.5% DMSO was selected as vehicle control to balance the requisite need of DMSO in HepaRG cultures to maintain differentiation (for example, baseline metabolism, proportions of hepatocytes vs. cholangiocytes), while enabling further hepatic receptor pathway activation (for example, PXR and CAR) in response to chemical exposure. 48 hours after plating, the culture medium was replaced with HepaRG Serum-Free Incudtion Media. Cells were exposed to each test chemical in duplicate and maintained in CO2 incubators for another 48 hours. Chemical plates were thawed to room temperature and 200x concentrations of treatment groups were prepared. 8-point conentration-reponse curves were made with the highest exposure at 100 uM, followed by half-log dilutions, all in 0.5% DMSO. Each test plate contained variouse controls, induction positive controls (1mM phenobarbital), cytotoxicity positive controls ([…] aflatoxin B1), vehicle controls (0.5% DMSO), and total lysis controls (0.5% DMSO). Cell morphology images were taken using an Essen IncuCyte FLR automated microscope, with six 96-well plates imaged in about 24 minutes. Images were captured and exported and JPEG files. Spent culture media was transfered to black-well plates for the LDH assay, and remaining media was sorted at -80 C for later use. Cells were treated with RLT buffer and frozen until shipped for gene expression analysis. Total RNA was isolated from the cell suspension in 75 uL of Buffer RLT (Qiagen, Germantown, MD 20874) by Quintiles/Expression Analysis (Durham, NC) using a custom isolation procedure. Total RNA from each plate well was transferred to a preamplification plate. Fluidigm's 96.96 Dynamic ArrayTM (Fluidigm, Amsterdam, the Netherlands) technology was used for gene expression analyses by quantitative reverse transcription polymerase chain reaction (qRT-PCR, performed by Quintiles/Expression Analysis, Durham, NC)89. Standard TaqManTM Assays (Applied Biosystems/ThermoFisher Scientific, Foster City, CA) were used to assess the expression of 93 genes selected based on their selectivity and sensitivity to important hepatic receptors known to be modulated by environmental chemicals; importance in human hepatocyte functionality; and hepatotoxicity. […]
Turning to `OCCN(CCO)CCO`, the compound was classed as inactive.

As for `Clc1cccc(Cl)c1Cl`, the outcome was inactive.

`Clc1cccc(Cl)c1`: the result was inactive.

With `O=C(O)C1(c2ccc3c(c2)OC[C@H](Cc2ccc(-c4ccccc4)cc2)[C@H]3O)CCCC1`, the compound was called inactive.

For the compound `COc1ccccc1N`, the call was inactive.

Regarding `CC(C)O.CC(C)O.OCCN(CCO)CCO.OCCN(CCO)CCO.[Ti]`, the compound was called inactive.

On to `Oc1cc(Cl)c(Cl)cc1Cl`, for which the call was inactive.

For `CC(C)(C)c1ccccc1O`, the compound was classed as inactive.

In the case of `Cc1cc(C)cc(C)c1`, the compound was classed as inactive.

Turning to `N#Cc1cccnc1`, the outcome was inactive.

`O=C(N[C@H]1CN2CCC1CC2)c1ccc2c(c1)OCCO2`: the compound was called inactive.

As for `CCCCCCCCCCCCc1cccc(S(=O)(=O)O)c1`, the half-maximal activity concentration (AC50) (in general, the concentration at which the activity in the assay is half-maximal) was 25.6 µM (active).
